Here are results for 38 molecules from PMC13494018.

To fix the notation:
B1: design_615_ab801fab-270b-4f6a-b2b5-83c165df418c_2088_dldesign_0_cycle1_af2pred (protein)
chain: DTERKLALLQEAIVKLTEALAAYNTDPATGRALAREAAELLKEAGLEEAAELARKAAEDPENGFEYARRALGLVTKAYIELSR
B2: design_615_ab801fab-270b-4f6a-b2b5-83c165df418c_806_dldesign_0_cycle1_af2pred (protein)
chain: AAQAQAIEQLEKLIETAKELAKERPEEKEEILGKAHETAGQVLTLIAKGLQDPATAEQALKLAQAKLKEMEKKLKEAKA
B3: design_615_ab801fab-270b-4f6a-b2b5-83c165df418c_2473_dldesign_0_cycle1_af2pred (protein)
chain: SPEALTAAVRAEGDALLAEAEATAAADPEAGKAAYEAAIRRLLGLAARLLQESPAAAQAALDRAVELAAKLEEL
B4: design_616_e8336982-fa4d-4d7c-b06f-9007953e1994_173_dldesign_0_cycle1_af2pred (protein)
chain: MEEKSKELKKKLEEAKKIAKEDPEKGAELAAEAAKEAAEAGDFGSAGEAIVLIAKMGTPKASRELAEASRYLIAAIRAA
B5: design_615_ab801fab-270b-4f6a-b2b5-83c165df418c_2317_dldesign_0_cycle1_af2pred (protein)
chain: GAARMAAAGAQAAALAAELPAAVDPMLEGILNPETREAHEAEARAIARALDPENAEELWARVLRAAMGLLLAQGLARA
B6: design_615_ab801fab-270b-4f6a-b2b5-83c165df418c_1854_dldesign_0_cycle1_af2pred (protein)
chain: LRERAESNLAFAQTALEAAKQAKAAGAPQSLVQGLANIAERAAQLAIEEAAKDPALAPLAEEAKKVAEEAKKVAA
B7: design_616_e8336982-fa4d-4d7c-b06f-9007953e1994_177_dldesign_0_cycle1_af2pred (protein)
chain: AGQATYNAAKAMAKSAAAMYLAGKYEDAEKVYQVAVDLAQSLIADPASKAQGEKALAYAKETYAKAKAEAEKKAA
B8: design_615_ab801fab-270b-4f6a-b2b5-83c165df418c_2495_dldesign_0_cycle1_af2pred (protein)
chain: GEAEAKFAEALALLDRAEELAKGGDAAQLAEASALLTQAIELATQVSPEKRAEISRRAAEISKRLLAQLAA
B9: design_615_ab801fab-270b-4f6a-b2b5-83c165df418c_1881_dldesign_0_cycle1_af2pred (protein)
chain: ALAAELAREALRAEAERIAAAKLAEAKAGTPETAQAQAAYLVSLAEEHPETAGIYLGAAAQIHAVLIAKTA
B10: design_615_ab801fab-270b-4f6a-b2b5-83c165df418c_1575_dldesign_0_cycle1_af2pred (protein)
chain: GEEEEKKKKEKFEEAAEKVNKGLALASQAALADPKYQPVLAKVVELAKEAEKLKKEGKAEEALKKAEEAYEVAKKALAAVKAA
B11: design_615_ab801fab-270b-4f6a-b2b5-83c165df418c_1763_dldesign_0_cycle1_af2pred (protein)
chain: EELVERLRLMRDVVAAALAAAGLDADAFAALLEAAAAAAREDPARAVELLARVAERAEELAAKASPLQRGVLRFAVTVARGAAAALA
B12: design_615_ab801fab-270b-4f6a-b2b5-83c165df418c_2173_dldesign_0_cycle1_af2pred (protein)
chain: LTPEEKQKLIEEGTELRNKGAALANQAMLAAAAGDKATAKELMAKAKEYFDKAIELYEKAGDEKKAESVKKLKDTLTSAFEAQLAA
B13: design_615_ab801fab-270b-4f6a-b2b5-83c165df418c_1773_dldesign_0_cycle1_af2pred (protein)
chain: SETAEEARRAVERLKEAAKKLAKAGTPEHAGYAEGLVTTTTALVERLLAAGREEEALRAARRALERAERLLKKALA
B14: design_615_ab801fab-270b-4f6a-b2b5-83c165df418c_1027_dldesign_0_cycle1_af2pred (protein)
chain: KEALEKAKKEAEKILKEAAEKVSPEVAKYVEEAAKQPTIEEMIHKVLLAAAKAGQVNLEDGKILLEAAEKIAAIYKKAKEE
B15: design_615_ab801fab-270b-4f6a-b2b5-83c165df418c_1933_dldesign_0_cycle1_af2pred (protein)
chain: ALQGALRSAAALLRNAAESEDPESREKLLDVAADLAAYAATLDPAAGAALAAAVEEARREGPEGARRAAELAAALAAA
B16: design_615_ab801fab-270b-4f6a-b2b5-83c165df418c_1064_dldesign_0_cycle1_af2pred (protein)
chain: AREQAQQALDFALANAQLIAQRRGEAGKRLAELVQKALEADEEEALKYLEEAIRLAEELAKDPAVAALARAAILALREARRLLE
B17: design_615_ab801fab-270b-4f6a-b2b5-83c165df418c_671_dldesign_0_cycle1_af2pred (protein)
chain: SPDAVAARGYLAMLRAAVAELERAAEELARDPEKAAEARALVERARALLAEAEALLADPAQAAAAAAAARAALEEVLEFIRRARELAA
B18: design_615_ab801fab-270b-4f6a-b2b5-83c165df418c_1503_dldesign_0_cycle1_af2pred (protein)
chain: AAALAAAQAAAGATALETLEVASKAAKAGSPEVAAEANKLAQQATQLAQQAAQGDLATAKAQLAAIQKLLAQAKELLKK
B19: design_615_ab801fab-270b-4f6a-b2b5-83c165df418c_2496_dldesign_0_cycle1_af2pred (protein)
chain: GEKEELIKKAEEKAAKAKEYEAKAKAAAADPAKAVEYYNKALYLYLEAAKLASKADPELAKKYSDEANKVAKKAIEAAKAA
B20: design_615_ab801fab-270b-4f6a-b2b5-83c165df418c_2427_dldesign_0_cycle1_af2pred (protein)
chain: AMEAAKAAAKAAAAAAAAAGLTDLAAEIAAAAKEAEETGIEGANRLMGLAARYAVQHPALNAAMSALIEAAGAYIAEAA
B21: design_615_ab801fab-270b-4f6a-b2b5-83c165df418c_706_dldesign_0_cycle1_af2pred (protein)
chain: ASAARMAEIQAKGEEVAEKAKEKYKELLERLPDPEEALAEARAYLREVGAQYSGAVLGYALSLFESWAEEEL
B22: design_615_ab801fab-270b-4f6a-b2b5-83c165df418c_1179_dldesign_0_cycle1_af2pred (protein)
chain: SPTEIAGKAVREIQELTEQAIANPETAEQLAAEAKKVAEEAGKKTGEGLAQLLKNVAAQREKEVQAALAA
B23: design_615_ab801fab-270b-4f6a-b2b5-83c165df418c_1665_dldesign_0_cycle1_af2pred (protein)
chain: MEEEKEKEKYIKELKKAAEEAIKTAKEAAKLDPKAGGALLKYVEASGKQALENAEKGDLETAKNQLEFMKQVLEIAKGTLAALKAA
B24: design_615_ab801fab-270b-4f6a-b2b5-83c165df418c_921_dldesign_0_cycle1_af2pred (protein)
chain: SAALKAALAALDAAEKAAEAADPEVAAIVRATREAVKKAPDEVAAKAAQMATAIESLAKAGFVASARATARNLLAYVSAAVAAAE
B25: design_615_ab801fab-270b-4f6a-b2b5-83c165df418c_863_dldesign_0_cycle1_af2pred (protein)
chain: AQAAEAALRTAEAVVRRAEEAIARGASPEELRALAKLAEVVAESLLAVAKTASPEQAKRLEEAAERARRAAEEARRAAERLEREAA
B26: design_615_ab801fab-270b-4f6a-b2b5-83c165df418c_1174_dldesign_0_cycle1_af2pred (protein)
chain: ADEEDLAAAKKRLEDTKKLVEINLTMANQGPLGAKAAIASLNTQIKVLEAAKKAATPAAQPELDKAIAIAKAALAEAKAKAAA
B27: design_615_ab801fab-270b-4f6a-b2b5-83c165df418c_2413_dldesign_0_cycle1_af2pred (protein)
chain: AAAALAAEALALREKGVAAAKAGRYALARNYFLQALITAGASPATIQAVVRALAAGAADPSTAPAAVAHADATVTAAAAAVAAA
B28: design_616_e8336982-fa4d-4d7c-b06f-9007953e1994_26_dldesign_0_cycle1_af2pred (protein)
chain: SLEEAAAQAQALVDQATALGAQDYASASQGIALLAEAAKLVEEAGLPPETAAAIMAAINAALATVSKNAAAFVAA
B29: design_615_ab801fab-270b-4f6a-b2b5-83c165df418c_1262_dldesign_0_cycle1_af2pred (protein)
chain: KEAAEKAAEKKAEEIKKIAEIAGGAVSPEDAAKIKKEAEEKIEELKKFAKESTPEEAEKYGQELVLEFSQSATKVMVAAAKAA
B30: design_615_ab801fab-270b-4f6a-b2b5-83c165df418c_2359_dldesign_0_cycle1_af2pred (protein)
chain: MEEDVALLRDIARLGRESLERARAGTAAEAERALADFTAAADAAIARLAPGEGAALLAANMRARFAAEMRAVAAAKAA
B31: design_615_ab801fab-270b-4f6a-b2b5-83c165df418c_1097_dldesign_0_cycle1_af2pred (protein)
chain: SEAMKTAGAKILTATAASLERQLAEARANPGELRPRAAALAQLAAQLAESAKAIGDEETAARLAAISAEAAALAA
B32: design_615_ab801fab-270b-4f6a-b2b5-83c165df418c_1187_dldesign_0_cycle1_af2pred (protein)
chain: AAAEEVARRGASALAAGQNLIEMAKAASPEAAAVATAALAQAKALLAQGTPEAAEQAQQVINDAMAQVSKIMIAAA
B33: design_615_ab801fab-270b-4f6a-b2b5-83c165df418c_1266_dldesign_0_cycle1_af2pred (protein)
chain: AAALEEAKAQLKKLAEELLEKSKEAAKLGSDAAIAVTSKYVAKGSALLVQYPEVSSEPLVEAVKEASKLIKEA
B34: design_615_ab801fab-270b-4f6a-b2b5-83c165df418c_2322_dldesign_0_cycle1_af2pred (protein)
chain: AQAEVKAKAEKLIEELIKASSEVVAAAAKAGDGESAVEANKAASEAIKKIKAAAKAGDLEAAKKAAEEGMKKLKELKAKVEAK
B35: design_615_ab801fab-270b-4f6a-b2b5-83c165df418c_1818_dldesign_0_cycle1_af2pred (protein)
chain: DPRAAASQALAAATADALLARLGELAGADVADRLRALLAGDAASKAEAARLARALAEEWRARNPAAAAALYGIAVLAESLAA
B36: design_615_ab801fab-270b-4f6a-b2b5-83c165df418c_776_dldesign_0_cycle1_af2pred (protein)
chain: MEEAEEAYREAEEIKRETKAKAEAGTLTAQEAMEALARLEELREKLRELAEEEGEEAEEYYREVNEYAVEVSRIANAVFAAERAA
B37: design_615_ab801fab-270b-4f6a-b2b5-83c165df418c_702_dldesign_0_cycle1_af2pred (protein)
chain: GEELREKAEKEAKQTLELVEGALEYAKTASPEAAALMEKALEEVKKLIELGKKSDAEEYAKYVEKARKVAFNAIAQATALIAA
B38: design_616_e8336982-fa4d-4d7c-b06f-9007953e1994_74_dldesign_0_cycle1_af2pred (protein)
chain: EKEAQEKREKAKKLIEEIKKLAKEVAANPAISGMLNQLAKAAETAAANSSPEQGLKNAEKWLEIGKEAAKTAAA

Chain of CD276, Q5ZPR3 (Q5ZPR3 whole entry): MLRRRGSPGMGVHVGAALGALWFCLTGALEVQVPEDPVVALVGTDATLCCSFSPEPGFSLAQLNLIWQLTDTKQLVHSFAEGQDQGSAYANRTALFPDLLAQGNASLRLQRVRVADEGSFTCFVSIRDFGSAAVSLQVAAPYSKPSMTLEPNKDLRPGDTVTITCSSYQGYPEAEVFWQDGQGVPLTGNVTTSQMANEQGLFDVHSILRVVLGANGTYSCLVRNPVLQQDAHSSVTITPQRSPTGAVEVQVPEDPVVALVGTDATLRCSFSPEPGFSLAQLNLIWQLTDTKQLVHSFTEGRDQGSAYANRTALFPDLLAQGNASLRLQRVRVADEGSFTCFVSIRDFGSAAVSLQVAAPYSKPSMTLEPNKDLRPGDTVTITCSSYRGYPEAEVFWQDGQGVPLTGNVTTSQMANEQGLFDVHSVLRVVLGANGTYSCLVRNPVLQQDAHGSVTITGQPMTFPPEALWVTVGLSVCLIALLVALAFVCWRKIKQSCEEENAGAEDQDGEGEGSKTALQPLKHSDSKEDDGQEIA

This test has as its target CD276, Q5ZPR3.
B1: the “binding in a display sort” value was “not found (inactive)”.

In the case of B2, the “binding in a display sort” value is “not found (inactive)”.

B3: the “binding in a display sort” value was “not found (inactive)”.

Consider B4, for which the “binding in a display sort” value was “not found (inactive)”.

On to B5, for which the “binding in a display sort” value is “not found (inactive)”.

B6: the “binding in a display sort” value is “not found (inactive)”.

As to B7, the “binding in a display sort” value was “not found (inactive)”.

Consider B8, for which the “binding in a display sort” value was “not found (inactive)”.

On to B9, for which the “binding in a display sort” value was “not found (inactive)”.

Consider B10, for which the “binding in a display sort” value was “not found (inactive)”.

B11: the “binding in a display sort” value is “not found (inactive)”.

Consider B12, for which the “binding in a display sort” value was “not found (inactive)”.

Turning to B13, the “binding in a display sort” value is “not found (inactive)”.

For the molecule B14, the “binding in a display sort” value is “not found (inactive)”.

Consider B15, for which the “binding in a display sort” value is “not found (inactive)”.

Take B16: the “binding in a display sort” value was “not found (inactive)”.

With B17, the “binding in a display sort” value was “not found (inactive)”.

Take B18: the “binding in a display sort” value is “not found (inactive)”.

As for B19, the “binding in a display sort” value was “not found (inactive)”.

For the molecule B20, the “binding in a display sort” value is “not found (inactive)”.

As to B21, the “binding in a display sort” value was “not found (inactive)”.

Consider B22, for which the “binding in a display sort” value is “not found (inactive)”.

As to B23, the “binding in a display sort” value is “not found (inactive)”.

Take B24: the “binding in a display sort” value was “not found (inactive)”.

In the case of B25, the “binding in a display sort” value was “not found (inactive)”.

On to B26, for which the “binding in a display sort” value was “not found (inactive)”.

B27: the “binding in a display sort” value is “not found (inactive)”.

For the molecule B28, the “binding in a display sort” value is “not found (inactive)”.

For B29, the “binding in a display sort” value was “not found (inactive)”.

Regarding B30, the “binding in a display sort” value is “not found (inactive)”.

B31: the “binding in a display sort” value was “not found (inactive)”.

Consider B32, for which the “binding in a display sort” value is “not found (inactive)”.

Turning to B33, the “binding in a display sort” value is “not found (inactive)”.

Take B34: the “binding in a display sort” value was “not found (inactive)”.

With B35, the “binding in a display sort” value was “not found (inactive)”.

As to B36, the “binding in a display sort” value was “not found (inactive)”.

B37: the “binding in a display sort” value is “not found (inactive)”.

Regarding B38, the “binding in a display sort” value was “not found (inactive)”.
